High-throughput results: PubChem BioAssay, National Center for Advancing Translational Sciences (NCATS)
SW480 rerep: DNA re-replication induction in SW480 cells. SW480 DNA re-replication, Hoechst DNA content imaging, 48 h. hit rate 1.8% among 340,000. Potency, µM (top dose mostly 46.1 µM), hits mostly activators; also: nearly all actives have a fitted effect of over 55% in size
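DNA re-replication was detected as more nuclei of elevated Hoechst intensity after 48 hr exposure to compound (23 nL pinned per well of 250 cells).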
ELG1 DNA repair: ELG1-dependent DNA repair inhibition. HEK293T ELG1-luciferase reporter, luminescence, 16 h; DNA damage induced by 5-fluorouridine. Potency, µM (highest dose often 46.1 µM), most hits filed as inhibitors. hit rate 2.3% among 330,000. AID 504467; also: nearly all actives have a fitted effect of over 55% in size
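In this reporter screen, reduction of luminescence relative to DMSO vehicle indicated activity. Compounds and 5-fluorouridine were added together to 2,000 cells per well, incubated for 16 hr at 37 °C, then developed with ONE-Glo.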
MCF10A rereplic: DNA re-replication induction in MCF 10a cells. MCF 10A DNA re-replication, Hoechst nuclear intensity, 48 h. Potency, µM (top dose mostly 46.1 µM), most hits filed as activators. hit rate 2.9% among 350,000. AID 624296; also: nearly all actives have a fitted effect of over 50% in size
KB-V1 MDR tox: KB-V1 MDR subline cytotoxicity. KB-V1 MDR cells viability, CellTiter-Glo, 72 h. Potency, µM (highest dose often 46.1 µM), usual class: cytotoxic. AID 1347076. hit rate 3.4% among 400,000; also: nearly all actives have a fitted effect of over 60% in size
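KB-V1 cells (P-gp-expressing MDR subline of KB-3-1) in phenol-red-free DMEM with 10% FBS were exposed to library compounds over a concentration series for 72 h at 37 degrees C. Viability read by CellTiter-Glo luminescence; concentration-effect curves fitted after normalization.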
KB-3-1 tox: kills parental KB-3-1 adenocarcinoma cells; KB-3-1 viability, CellTiter-Glo ATP luminescence, 72 h; Potency, µM (doses to about 46.1 µM), usual class: cytotoxic; hit rate 1.4% among 400,000; also: nearly all actives have a fitted effect of over 60% in size
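Using CellTiter-Glo luminescence, growth of non-resistant KB-3-1 adenocarcinoma cells is assessed 72 h after pin-tool compound addition at 37 °C. Normalized responses across the concentration series yield fitted curves.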
A number is an active result; 0 = inactive; ? = inconclusive; - = no result given; ! = a repeat was not active; [ ] = another dose, or the depositor's remark. An excerpt weighted towards active compounds, which were near 8.2% of everything screened. Calls follow the shape of the dose curve; as a rule, active = well fitted curve in the direction sought with a large enough effect; inconclusive = small, poorly fitted or top-dose-only effect, or another doubt; inactive = no such curve, though single readings can be large; an effect the other way counts as inactive or inconclusive.

SMILES	SW480 rerep	ELG1 DNA repair	MCF10A rereplic	KB-V1 MDR tox	KB-3-1 tox
Cc1ccc(Cn2nc(C)c(NC(=O)CCCn3nc(C)c([N+](=O)[O-])c3C)c2C)cc1	0	0	0	9.2µM	0
CC(=O)c1cccc(NC(=O)c2cc(-c3ccncc3)nc3ccccc23)c1	?	21µM	0	?	0
COc1ccc(C2=NN(CN3C(=O)C(=O)c4ccccc43)C(c3ccc(OC)cc3)C2)cc1 (centres undefined)	5.8µM	?	0	0	0
COc1ccc(-c2ccc(C#N)c(SCC(=O)NCCc3ccccc3)n2)cc1OC	0	0	0	0	0
COc1ccc(N(C(C)C(=O)N/N=C/c2ccc(OCC(C)C)cc2)S(C)(=O)=O)cc1 (centres undefined)	4.1µM	?	0	?	0
Fc1ccc(NC(=S)Nc2ccc(Cl)cc2Cl)cc1	0	?	0	0	?
CC(=O)NNC(=O)CC(=O)Nc1nc(C23CC4CC(CC(C4)C2)C3)cs1	0	0	?	0	0
CCc1nc2c(OCc3ccc(C#N)cc3)cccn2c1N(C)C(=O)c1ccc(C)cc1	-	-	-	0	0
COc1ccccc1-c1cc(C(F)(F)F)nc(S(=O)(=O)CCCC(=O)N2CCCCC2C)n1 (centres undefined)	?	?	3.98µM	0	?
O=C(Nc1ccncc1)c1ccccc1F	0	10µM	0	0	0
Clc1ccc(CSc2ccc(-c3cccnc3)nn2)cc1	0	0	0	?	0
O=C(Nc1c[nH]c(=O)[nH]c1=O)c1ccccc1Cl	0	0	?	16µM	?
COc1ccc(S(=O)(=O)N(C)CC(=O)NCCCN2CCOCC2)cc1C	0	-	0	0	0
O=C(CCN1C(=O)[C@@H]2Cc3ccccc3CN2C1=O)NCc1ccccc1Cl	0	0	0	?	0
CC1CCCC(=NNc2ccc3ccccc3n2)C1 (centres undefined)	0	-	0	?	0
O=C(Nc1ccccc1)N1CCCC(c2nc(-c3cccs3)no2)C1 (centres undefined)	0	0	0	12µM	0
CC(=O)c1c(C)[nH]c(C(=O)COC(=O)CCSc2ccccc2)c1C	0	0	0	?	0
Cc1cc(C)nc(SCCCn2c(=O)[nH]c3ccccc32)n1	0	0	0	9.2µM	0
COc1ccc(CC(=O)Nc2c(C(=O)Nc3ccc(F)cc3)oc3ccccc23)cc1OC	-	-	-	0	0
COc1cc2c(cc1OC)CN(CC(=O)Nc1ccc3c(c1)OC(F)(F)O3)CC2	0	?	0	13µM	0
Cc1noc(/C=C/N(C)C)c1S(=O)(=O)N1CCCC(C(=O)NCc2ccc(Cl)cc2)C1 (centres undefined)	0	0	?	?	0
COC(=O)c1sccc1N/N=C/c1cccc(OC)c1O	0	?	?	?	0
Clc1ccc(OCCn2cnc3ccccc32)c(Cl)c1	0	?	0	16.4µM	?
NC1=NC[C@@H](Cc2ccc(O)cc2)N1CCC12CC3CC(CC(C3)C1)C2	0	-	0	?	?
COc1ccc(NC(=O)c2ccc(CN3CCc4ccccc4C3)cc2)c(OC)c1	0	0	0	0	0
SMILES	SW480 rerep	ELG1 DNA repair	MCF10A rereplic	KB-V1 MDR tox	KB-3-1 tox
O=P(O)(OCc1ccccc1)OCc1ccccc1	0	0	0	0	0
CN(C)c1cc[n+](CC(=O)Nc2cccc([N+](=O)[O-])c2)cc1	0	0	0	0	?
Cc1ccn(-c2ccc([N+](=O)[O-])cc2)n1	20.6µM	0	0[0.0737 µM]	0	0
CCN(Cc1ccccc1)S(=O)(=O)c1ccc(C(=O)N2CCN(c3nc4ccccc4s3)CC2)cc1	0	11.6µM	?	?	?
Cc1sc2ncnc(SCC(=O)NNC(=O)COc3cccc4ccccc34)c2c1C	?	0	23µM	?	?
COc1ccc(-n2nc(C(=O)NCC(=O)N3CCCC3)c3ccccc3c2=O)cc1	0	0	0	?	0
Cn1c(=O)c2c(nc(N/N=C/c3cccnc3)n2Cc2ccccc2)n(C)c1=O	0	?	0	0	0
Cc1cc(NC(=O)c2ccc(Br)o2)ccc1NC(=O)c1ccco1	0	?	0	10µM	?
CCCC(=O)OC1=CN(Cc2ccccc2)S(=O)(=O)c2ccccc21	-	-	-	0	0
CCCCCn1c(N)c(-c2nc3ccccc3s2)c2c([N+](=O)[O-])nn(CC)c(=O)c21	0	2.59µM	2.91µM	18.4µM	0
COc1ccc(/C=C2/SC(=S)NC2=O)cc1OCc1ccccc1	0	?	?	0	0
CCOCCCn1c(SCC(=O)Nc2ccccc2)nc2ccccc2c1=O	0	?	0	0	0
COc1cccc(N/C(C)=C/C(=O)c2ccc(Br)cc2)c1	0	?	21µM	0	0
O=C(Nc1ccc(F)cc1F)c1sccc1SCc1cccc(C(F)(F)F)c1	0	0	0	16µM	0
COc1ccc2c(CN(C)c3ccccc3)cc(=O)oc2c1	0	0	0	18µM	0
COc1ccc(-c2nc3c(c(SCC(=O)Nc4cccc(O)c4)n2)Cc2c(CO)cnc(C)c2O3)cc1	0	0	0	0	0
COc1ccc(-n2nc(C(=O)NCC(=O)NCCC3=CCCCC3)c3ccccc3c2=O)cc1	0	16µM	0	0	0
CCOC(=O)c1c(C)nc2sc3c(=O)[nH]cnc3c2c1-c1ccc(OC)cc1	?	20.6µM	0	0	0
O=C(c1ccccc1)N(Cc1ccc(F)cc1)Cc1nc2ccccc2c(=O)[nH]1	4.1µM	0	?	0	0
C[C@H]1C[C@H]2[C@@H]3CCC4=CC(=O)C=C[C@]4(C)[C@@]3(F)[C@@H](O)C[C@]2(C)[C@@]1(O)C(=O)CO	0	-	0	0	0
COc1ccc(C(=O)N/N=C/c2ccccn2)cc1OC	0	0	0	?	0
Cc1ccc(C(=O)OCc2nnc(-c3ccccc3)o2)cc1S(=O)(=O)N1CCOCC1	0	0	0	0	0
Cc1cc(C(=O)Nc2ccncc2)c2ccccc2n1	0	23µM	0	?	0
CCOC(CNC(=O)c1ccc(N2CCc3ccccc32)c([N+](=O)[O-])c1)OCC	0	0	0	2.6µM	?
COc1ccc(CCn2c(N3CCN(C)CC3)nc3c2c(=O)[nH]c(=O)n3C)cc1	0	0	0	0	0
COc1cccc(O)c1CN1CCC(C(=O)Nc2ccc(-c3cccc(C)c3)cc2)CC1	?	?	?	?	18.4µM
CCOC(=O)N1CCN(C(=O)CSc2nc(=O)n3ccccc3n2)CC1	0	0	0	0	0
NC(=O)CC[C@H](NC(=O)c1ccc(F)cc1)C(=O)N1CCN(Cc2ccc3c(c2)OCO3)CC1	0	0	0	0	0
COc1cc(OC)c2c(=O)cc(-c3cccnc3)oc2c1	0	?	0	0	0
COc1cc(CN2C[C@@H](CO)O[C@@H](n3cnc4c(NC5CCC5)ncnc43)C2)cc(OC)c1OC	-	-	-	0	0
